Experiment [1] addresses Serine/threonine-protein kinase MRCK alpha (Homo sapiens) (UniProt Q5VT25). Particulars: at 0.1 µM.
Experiment [2] shares this target. Particulars: at 1 µM.
Experiment [3] deals with Serine/threonine-protein kinase MRCK beta (Homo sapiens) (UniProt Q9Y5S2). Particulars: at 0.1 µM.
The target is the same in experiment [4]. As to conditions: at 1 µM.
In experiment [5] the target is Ribosomal protein S6 kinase alpha-5 (Homo sapiens) (UniProt O75582). Particulars: at 0.1 µM.
The target is the same in experiment [6]. Particulars: at 1 µM.
Experiment [7] concerns the target Ribosomal protein S6 kinase alpha-4 (Homo sapiens) (UniProt O75676). Particulars: at 0.1 µM.
The target is the same in experiment [8]. Particulars: at 1 µM.
In experiment [9] the target is Ribosomal protein S6 kinase beta-1 (Homo sapiens) (UniProt P23443). As to conditions: at 0.1 µM.
The target is the same in experiment [10]. Particulars: at 1 µM.
The target of experiment [11] is T1, 3-phosphoinositide-dependent protein kinase 1 (Homo sapiens) (UniProt O15530).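 Further: values are mean inhibition of PDK1.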
T1 sequence (whole entry): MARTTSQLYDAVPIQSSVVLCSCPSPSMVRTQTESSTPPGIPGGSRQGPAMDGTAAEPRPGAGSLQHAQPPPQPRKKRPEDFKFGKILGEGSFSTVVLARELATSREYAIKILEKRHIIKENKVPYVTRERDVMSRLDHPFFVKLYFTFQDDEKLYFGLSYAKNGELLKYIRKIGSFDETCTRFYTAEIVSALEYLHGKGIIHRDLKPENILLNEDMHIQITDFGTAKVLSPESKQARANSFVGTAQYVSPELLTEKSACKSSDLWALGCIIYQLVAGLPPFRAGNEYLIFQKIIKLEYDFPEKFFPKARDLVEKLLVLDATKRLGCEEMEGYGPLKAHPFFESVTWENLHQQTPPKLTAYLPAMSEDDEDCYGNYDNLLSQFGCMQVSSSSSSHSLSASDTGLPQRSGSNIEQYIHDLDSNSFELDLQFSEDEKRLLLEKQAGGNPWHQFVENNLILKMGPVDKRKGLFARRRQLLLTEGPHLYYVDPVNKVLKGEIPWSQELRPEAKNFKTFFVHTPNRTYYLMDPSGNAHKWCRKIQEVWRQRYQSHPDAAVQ
As to conditions: at 0.1 µM.

Experiment [12] concerns the target cAMP-dependent protein kinase catalytic subunit alpha (Homo sapiens) (UniProt P17612). As to conditions: at 0.1 µM.
Experiment [13] has the same target. As to conditions: at 1 µM.
Experiment [14] concerns the target Protein kinase C alpha type (Homo sapiens) (UniProt P17252). Particulars: at 0.1 µM.
Experiment [15] has the same target. Particulars: at 1 µM.
Experiment [16] has as its target Protein kinase C beta type (Homo sapiens) (UniProt P05771). As to conditions: at 0.1 µM.
For experiment [17] the target is unchanged. Particulars: at 1 µM.
Experiment [18] addresses Protein kinase C eta type (Homo sapiens) (UniProt P24723). Particulars: at 0.1 µM.
Experiment [19] has the same target. Particulars: at 1 µM.
The target of experiment [20] is Protein kinase C gamma type (Homo sapiens) (UniProt P05129). As to conditions: at 0.1 µM.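 Further: values are mean percent inhibition of PKC gamma.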

Consider 6 compounds from ChEMBL document CHEMBL1961873, “Compounds: GSK PKIS; Assays: Nanosyn kinase panel” (2012).

Chain of Ribosomal protein S6 kinase alpha-4 (Homo sapiens) (O75676 whole entry, looked up): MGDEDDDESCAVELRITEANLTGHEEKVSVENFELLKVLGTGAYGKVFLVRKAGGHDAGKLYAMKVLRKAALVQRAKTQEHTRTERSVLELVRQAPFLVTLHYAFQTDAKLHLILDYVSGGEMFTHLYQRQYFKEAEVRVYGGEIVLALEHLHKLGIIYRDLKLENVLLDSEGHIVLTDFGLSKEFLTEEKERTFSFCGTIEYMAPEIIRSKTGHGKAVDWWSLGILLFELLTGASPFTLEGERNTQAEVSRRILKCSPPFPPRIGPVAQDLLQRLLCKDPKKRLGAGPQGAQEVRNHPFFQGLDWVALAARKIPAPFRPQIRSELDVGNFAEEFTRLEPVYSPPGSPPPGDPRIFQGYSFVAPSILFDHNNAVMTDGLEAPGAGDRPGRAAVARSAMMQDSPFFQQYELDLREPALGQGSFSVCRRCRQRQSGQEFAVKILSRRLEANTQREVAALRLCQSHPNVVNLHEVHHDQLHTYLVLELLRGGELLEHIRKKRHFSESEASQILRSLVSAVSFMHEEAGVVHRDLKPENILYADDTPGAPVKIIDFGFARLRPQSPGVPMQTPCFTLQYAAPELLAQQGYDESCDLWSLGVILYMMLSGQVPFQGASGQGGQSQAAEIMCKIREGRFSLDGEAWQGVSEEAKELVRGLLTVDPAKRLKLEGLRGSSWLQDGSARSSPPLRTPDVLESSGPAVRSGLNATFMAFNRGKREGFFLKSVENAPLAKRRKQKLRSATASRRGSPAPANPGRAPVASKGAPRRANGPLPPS
Chain of Ribosomal protein S6 kinase alpha-5 (Homo sapiens) (O75582 whole entry, looked up): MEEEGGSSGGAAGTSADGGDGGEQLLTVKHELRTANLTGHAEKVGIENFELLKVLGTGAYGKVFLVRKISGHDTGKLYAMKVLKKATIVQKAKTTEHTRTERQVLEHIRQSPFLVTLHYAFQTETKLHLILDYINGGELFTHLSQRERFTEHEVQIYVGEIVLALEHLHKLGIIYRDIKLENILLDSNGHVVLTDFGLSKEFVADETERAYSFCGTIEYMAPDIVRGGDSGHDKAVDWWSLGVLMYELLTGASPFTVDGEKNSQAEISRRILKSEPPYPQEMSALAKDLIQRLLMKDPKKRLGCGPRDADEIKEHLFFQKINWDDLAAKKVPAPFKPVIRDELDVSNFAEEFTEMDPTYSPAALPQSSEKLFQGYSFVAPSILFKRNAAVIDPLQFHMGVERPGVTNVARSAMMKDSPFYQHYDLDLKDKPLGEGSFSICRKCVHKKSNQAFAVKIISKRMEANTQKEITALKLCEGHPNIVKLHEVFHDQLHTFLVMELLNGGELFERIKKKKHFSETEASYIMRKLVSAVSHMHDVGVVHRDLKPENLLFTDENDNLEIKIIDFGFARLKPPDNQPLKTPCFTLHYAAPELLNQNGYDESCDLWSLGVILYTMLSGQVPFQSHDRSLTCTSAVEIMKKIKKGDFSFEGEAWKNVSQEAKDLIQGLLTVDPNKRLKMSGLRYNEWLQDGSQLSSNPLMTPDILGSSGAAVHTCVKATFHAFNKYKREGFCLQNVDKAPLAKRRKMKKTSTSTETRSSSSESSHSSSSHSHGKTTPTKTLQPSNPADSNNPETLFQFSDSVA
Chain of Protein kinase C eta type (Homo sapiens) (P24723 whole entry): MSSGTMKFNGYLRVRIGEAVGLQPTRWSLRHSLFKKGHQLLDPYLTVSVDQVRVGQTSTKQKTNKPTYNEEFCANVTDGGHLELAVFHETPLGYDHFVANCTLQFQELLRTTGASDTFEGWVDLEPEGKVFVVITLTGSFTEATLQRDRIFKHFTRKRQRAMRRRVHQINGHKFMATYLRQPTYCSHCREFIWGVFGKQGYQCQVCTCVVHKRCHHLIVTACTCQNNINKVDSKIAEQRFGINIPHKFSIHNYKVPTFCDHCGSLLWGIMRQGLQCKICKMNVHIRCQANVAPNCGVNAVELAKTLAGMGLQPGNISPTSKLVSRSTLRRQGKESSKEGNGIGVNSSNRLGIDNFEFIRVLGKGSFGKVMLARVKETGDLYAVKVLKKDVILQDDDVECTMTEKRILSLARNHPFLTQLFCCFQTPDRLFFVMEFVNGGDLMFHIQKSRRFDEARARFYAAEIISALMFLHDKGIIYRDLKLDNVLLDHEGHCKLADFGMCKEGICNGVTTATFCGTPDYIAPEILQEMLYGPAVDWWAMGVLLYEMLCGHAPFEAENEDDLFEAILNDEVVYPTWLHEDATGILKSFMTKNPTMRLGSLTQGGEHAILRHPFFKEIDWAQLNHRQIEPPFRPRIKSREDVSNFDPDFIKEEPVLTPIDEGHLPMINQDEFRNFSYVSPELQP
Chain of Protein kinase C beta type (Homo sapiens) (P05771 2-671 limits assumed): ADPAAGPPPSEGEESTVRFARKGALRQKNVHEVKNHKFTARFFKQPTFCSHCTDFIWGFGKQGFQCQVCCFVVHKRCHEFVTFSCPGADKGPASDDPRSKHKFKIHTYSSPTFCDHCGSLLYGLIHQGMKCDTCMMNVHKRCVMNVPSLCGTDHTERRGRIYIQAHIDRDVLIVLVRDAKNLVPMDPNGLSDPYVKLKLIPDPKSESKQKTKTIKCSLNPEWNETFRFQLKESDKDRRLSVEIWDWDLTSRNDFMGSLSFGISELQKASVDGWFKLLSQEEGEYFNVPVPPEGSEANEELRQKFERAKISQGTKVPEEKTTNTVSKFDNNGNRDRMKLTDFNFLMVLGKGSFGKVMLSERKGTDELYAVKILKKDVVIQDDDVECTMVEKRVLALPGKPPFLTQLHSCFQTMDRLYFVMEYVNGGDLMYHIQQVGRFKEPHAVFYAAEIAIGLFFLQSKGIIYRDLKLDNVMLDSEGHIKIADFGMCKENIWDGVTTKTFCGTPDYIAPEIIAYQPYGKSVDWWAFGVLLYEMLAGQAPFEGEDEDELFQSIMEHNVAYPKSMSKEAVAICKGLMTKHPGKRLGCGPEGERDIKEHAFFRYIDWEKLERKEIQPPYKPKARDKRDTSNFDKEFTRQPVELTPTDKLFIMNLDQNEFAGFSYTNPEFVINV
Chain of Ribosomal protein S6 kinase beta-1 (Homo sapiens) (P23443 whole entry, looked up): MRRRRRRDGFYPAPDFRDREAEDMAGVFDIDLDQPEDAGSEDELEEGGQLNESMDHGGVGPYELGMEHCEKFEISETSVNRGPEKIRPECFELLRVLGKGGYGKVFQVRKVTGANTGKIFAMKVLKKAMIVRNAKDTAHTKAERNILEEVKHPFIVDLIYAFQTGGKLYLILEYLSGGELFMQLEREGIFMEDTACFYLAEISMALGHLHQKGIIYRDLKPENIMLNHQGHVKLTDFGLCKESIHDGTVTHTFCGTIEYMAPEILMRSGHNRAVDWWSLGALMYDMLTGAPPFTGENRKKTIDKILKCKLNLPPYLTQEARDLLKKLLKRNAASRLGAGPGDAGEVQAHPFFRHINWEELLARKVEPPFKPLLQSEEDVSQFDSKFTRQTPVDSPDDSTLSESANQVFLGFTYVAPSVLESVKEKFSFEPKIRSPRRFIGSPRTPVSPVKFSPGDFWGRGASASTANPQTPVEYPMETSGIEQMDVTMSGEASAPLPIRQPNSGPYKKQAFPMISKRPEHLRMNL

A word on the inhibition: it is the change of the read-out against control, counted positive when it falls. Turning to `CCS(=O)(=O)c1ccc(OC)c(Nc2ncc(-c3cccc(OC)c3)o2)c1`, the inhibition was -0.07% in [1]; -0.94% in experiment [2]; -0.48% in experiment [3]; 0.59% in experiment [4]; 3.23% in [5]; 7.32% in experiment [6]. Further, the inhibition in experiment [7] is -0.21%; in experiment [8], 3.76%; in [9], 0.98%; in experiment [10], 1.18%; in [11] it was 1.14%; in experiment [12] it was 1.07%. In addition, the inhibition in experiment [13] was 1.26%; in experiment [14] it was 1.39%; in experiment [15] it was 5.21%; in experiment [16], 0.07%; in experiment [17], -1.05%; in experiment [18], -0.85%. Further, the inhibition in experiment [19] worked out at 1.66%; in [20], 2.11%.

Consider `[O-][S+]1CCN(Cc2ccc(-c3ccc4ncnc(Nc5ccc(OCc6ccccc6)c(Cl)c5)c4c3)o2)CC1`, for which the inhibition in [1] was -2.24%; in [2], -0.57%; in experiment [3] it was 0.47%; in [4], -0.33%; in experiment [5] it was 1.47%; in [6] it was 1.03%. The inhibition was -0.52% in experiment [7]; 0.11% in [8]; -1.26% in experiment [9]; -0.16% in experiment [10]; 0.06% in experiment [11]; 2.94% in [12]. Further, the inhibition in [13] is 7.99%; in experiment [14], 0.05%; in experiment [15], 0.88%; in [16] it was 0.56%; in [17] it was 0.65%; in experiment [18] it was 1.86%. Moreover, the inhibition was 2.18% in experiment [19] and -0.93% in [20].

With `COc1cccc(-n2ncc3c(N/N=C/c4ccc(S(C)(=O)=O)cc4)ncnc32)c1`, the inhibition in [1] is -0.29%; in [2], -0.45%; in experiment [3], 0.04%; in [4] it was 0.16%; in [5], -1.19%; in [6], -0.55%. Moreover, the inhibition was 1.78% in experiment [7]; 2.04% in experiment [8]; 1.23% in [9]; 5.85% in [10]; 2.37% in [11]; -3.29% in [12]. The inhibition in [13] was -0.93%; in experiment [14], -3.07%; in experiment [15] it was -0.59%; in [16], 2.22%; in experiment [17] it was 7.27%; in experiment [18], 1.23%. Also, the inhibition in [19] was 2.85%; in [20], 1.86%.

With `CN(C)C(=O)O[C@@H]1CN[C@@H](C#Cc2cc3ncnc(Nc4ccc(OCc5cccc(F)c5)c(Cl)c4)c3s2)C1`, the inhibition in [1] was 0.14%; in experiment [2] it was 1.14%; in [3] it was -0.75%; in experiment [4], 0.85%; in experiment [5], 0.39%; in experiment [6] it was 2.9%. Further, the inhibition in [7] is -1.34%; in [8] it was 2.41%; in experiment [9], 0.37%; in [10], 1.14%; in experiment [11] it was 0.77%; in experiment [12] it was 0.67%. The inhibition in experiment [13] is 1.2%; in [14] it was 0.33%; in [15] it was 1.13%; in experiment [16], -1.27%; in [17], 2.12%; in experiment [18], 4.86%. Also, the values for the inhibition in experiment [19] and in [20] were 1.38% and -1.57%, respectively.

On to `Cc1ccc2c(-c3ccnc(Nc4ccc5c(c4)OCCO5)n3)c(-c3ccc(C(F)(F)F)cc3)nn2n1`, for which the inhibition was -5.75% in experiment [1]; -1.13% in experiment [2]; 0.19% in [3]; 0.96% in experiment [4]; -0.15% in experiment [5]; -1.56% in [6]. The inhibition is 0.87% in [7]; 2.08% in experiment [8]; 0.35% in [9]; 0.24% in experiment [10]; -0.78% in experiment [11]; 4.47% in experiment [12]. For the same compound, the inhibition amounted to 7.16% in experiment [13]; 0.21% in experiment [14]; 1.55% in experiment [15]; 2.2% in experiment [16]; 2.03% in experiment [17]; 0.94% in experiment [18]. The results for the inhibition in [19] and in experiment [20] were 3.26% and 1.27%, respectively.

Take `CCn1c(-c2nonc2N)nc2ccc(F)cc21`: the inhibition in experiment [1] was -0.42%; in [2], 3.28%; in [3], -0.61%; in experiment [4], 1.2%; in experiment [5], 7.13%; in experiment [6], 21.2%. Moreover, the inhibition in [7] was 3.5%; in [8] it was 10.8%; in [9], 3.92%; in experiment [10] it was 28.4%; in experiment [11], -0.67%; in experiment [12], 2.75%. The inhibition in experiment [13] is 6.34%; in experiment [14], 1%; in experiment [15], 1.33%; in experiment [16] it was 2.61%; in experiment [17], 15.6%; in [18], 6.39%. Moreover, the figures for the inhibition in experiment [19] and in [20] were 26.6% and 4.75%, respectively.
